Source: paper PMC4336329 (PLoS ONE, 2015)
Hit rate of the full screen: of about 310,000 compounds, about 14,000 (4.5%) showed an effect of 50% or more. The effect is printed as a negative number. This is one part of a sample in which strong results are shown more often than they occur.

What follows are molecules tested against human ether-à-go-go-related gene (hERG) potassium channel (human, UniProt Q12809) (assay: primary screen, population patch clamp on CHO cells stably expressing hERG; higher = less effect of the substance).
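Further: peak tail current of the secondary pulse compared with the same well before compound.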

Sequence of human ether-à-go-go-related gene (hERG) potassium channel (Q12809 whole entry, looked up): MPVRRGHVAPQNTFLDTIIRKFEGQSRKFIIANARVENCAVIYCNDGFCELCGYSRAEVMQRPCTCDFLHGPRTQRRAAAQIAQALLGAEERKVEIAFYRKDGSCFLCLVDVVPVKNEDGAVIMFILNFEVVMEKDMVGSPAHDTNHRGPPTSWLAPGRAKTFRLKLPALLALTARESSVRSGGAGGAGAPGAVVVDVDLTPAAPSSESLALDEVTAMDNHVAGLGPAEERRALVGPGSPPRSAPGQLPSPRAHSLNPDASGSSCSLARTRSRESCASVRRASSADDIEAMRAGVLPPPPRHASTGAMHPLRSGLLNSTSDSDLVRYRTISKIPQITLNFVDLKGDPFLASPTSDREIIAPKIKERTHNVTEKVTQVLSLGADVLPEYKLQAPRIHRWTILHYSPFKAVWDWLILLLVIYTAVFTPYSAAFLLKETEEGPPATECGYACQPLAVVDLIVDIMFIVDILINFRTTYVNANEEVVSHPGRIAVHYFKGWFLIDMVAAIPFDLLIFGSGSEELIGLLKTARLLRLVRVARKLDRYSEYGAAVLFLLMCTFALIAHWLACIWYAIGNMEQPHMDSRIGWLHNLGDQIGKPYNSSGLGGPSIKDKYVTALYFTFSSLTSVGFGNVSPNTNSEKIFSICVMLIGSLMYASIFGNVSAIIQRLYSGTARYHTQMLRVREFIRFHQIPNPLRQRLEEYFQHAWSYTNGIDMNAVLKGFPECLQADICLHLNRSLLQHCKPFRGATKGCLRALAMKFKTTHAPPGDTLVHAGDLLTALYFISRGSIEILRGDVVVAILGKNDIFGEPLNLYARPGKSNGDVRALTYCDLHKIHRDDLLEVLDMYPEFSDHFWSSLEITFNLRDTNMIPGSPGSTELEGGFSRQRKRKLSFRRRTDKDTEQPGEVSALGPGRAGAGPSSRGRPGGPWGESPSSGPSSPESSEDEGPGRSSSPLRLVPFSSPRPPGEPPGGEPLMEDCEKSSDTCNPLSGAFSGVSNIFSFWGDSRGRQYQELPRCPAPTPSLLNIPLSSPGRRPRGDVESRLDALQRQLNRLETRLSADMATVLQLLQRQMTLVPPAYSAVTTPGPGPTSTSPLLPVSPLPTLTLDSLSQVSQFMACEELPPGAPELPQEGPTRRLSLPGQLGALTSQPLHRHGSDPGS

Point of comparison: CC(C)CCNC(=O)CN(C(=O)CCC(=O)Nc1nccs1)c1ccc2c(c1)OCCO2, “hERG current change (%, negative = inhibition) at 10uM” value -4.45%. Against it:
- O=C(CCCN1C(=O)c2ccccc2C1=O)NCC1CCCO1 (centres unmarked) — higher, 12.2%
- COc1cc(SC)ccc1C(=O)Nc1ccc2c(c1)OCCO2 — lower, -18.4%
- CCCCc1c(C)nn(-c2nnc3c4ccccc4n(C)c3n2)c1C — lower, -4.7%
- CCCC1=Nc2cc(C(=O)NCCCN3CCOCC3)ccc2Sc2ccccc21 — lower, -9.32%
- O=C(Nc1cccc(S(=O)(=O)N2CCOCC2)c1)c1cc([N+](=O)[O-])ccc1N1CCOCC1 — lower, -15.2%
- O=C(Nc1cccc(C(F)(F)F)c1)c1cc(S(=O)(=O)N2CCCCC2)ccc1N1CCOCC1 — lower, -8.02%
- CN(C)S(=O)(=O)c1cccc(NC(=O)c2cc([N+](=O)[O-])ccc2N2CCCCC2)c1 — lower, -53%
- CN(C)S(=O)(=O)c1ccc(N2CCCC2)c(C(=O)Nc2ccccc2)c1 — lower, -23.5%
- O=C(Nc1cccc(S(=O)(=O)N2CCCCC2)c1)c1cc([N+](=O)[O-])ccc1N1CCOCC1 — lower, -64.2%
- COc1ccc(NC(=O)c2cc([N+](=O)[O-])ccc2N2CCCCC2)cc1 — higher, 4.86%
- CN(C)S(=O)(=O)c1ccc(N2CCCC2)c(C(=O)Nc2cccc(F)c2)c1 — higher, 0.224%
- CC(=O)Nc1cccc(NC(=O)c2cc([N+](=O)[O-])ccc2N2CCCCC2)c1 — lower, -69.3%
- Cc1ccc(NC(=O)c2cc([N+](=O)[O-])ccc2N2CCCC2)cc1 — higher, -0.291%
- N#CC(C#N)=Cc1cccn1-c1ccc(C(=O)O)cc1 — higher, 15.5%
- CC(C)NC(=O)CN1C(=O)C(=O)c2ccccc21 — lower, -9.78%
- Cc1nc2ccc(S(=O)(=O)NC(C(=O)N3CCCC3)C(C)C)cc2s1 (centres unmarked) — higher, 7.12%
- COc1cc2c(cc1OC)CN(C(=O)c1ccc(S(=O)(=O)N3CCCCCC3)cc1)CC2 — lower, -27.3%
- Cc1nnc(NC(=O)CSc2nc3c(c(=O)n2C)SC(C)C3)s1 (centres unmarked) — higher, 4.1%
- Cc1ccc(-c2nnc(SCC(=O)NNC(=O)COc3cccc4ccccc34)n2C)cc1 — higher, 5.74%
- O=C(N/N=C/c1ccccc1)c1ccc(N2CCCC2=O)cc1 — higher, 5.87%
- COc1cccc(/C=N/NC(=O)c2ccc(N3CCCC3=O)cc2)c1 — lower, -19.8%
- O=C(N/N=C/c1cccc(Br)c1)c1ccc(N2CCCC2=O)cc1 — lower, -57.6%
- CC(Oc1ccc([N+](=O)[O-])cc1)C(=O)NCC1CCCO1 (centres unmarked) — lower, -7.02%
- COc1ccccc1N1C(=O)c2cccc3c(N(C)CCO)ccc(c23)C1=O — higher, 5.75%
- COCCCNC(=O)c1ccc2c(c1)OCO2 — lower, -9.98%
- Cl.Fc1ccccc1CNCCC(Cc1ccccc1)c1ccc2c(c1)OCO2 (centres unmarked) — lower, -50.6%
- COCCCNCCC(CCC(C)C)c1ccc2c(c1)OCO2.Cl (centres unmarked) — lower, -80.2%
- CC(=O)N(CCC(Cc1ccccc1)c1ccc2c(c1)OCO2)Cc1ccccc1F (centres unmarked) — higher, 7.53%
- Fc1ccc(C(CCNCc2ccccn2)c2ccc(Cl)cc2)cc1 (centres unmarked) — lower, -77.5%
- CCc1ccccc1NC(=O)NC(C)c1ccc2c(c1)OCO2 (centres unmarked) — higher, 14%
- COCCCNS(=O)(=O)c1ccc2c(c1)OCCO2 — higher, 6.53%
- CC(NC(=O)C1CCC1)c1ccc2c(c1)OCO2 (centres unmarked) — lower, -5.51%
- Fc1cccc(CCNCc2ccccn2)c1 — lower, -6.71%
- CCNCCC(CCC(C)C)c1ccc2c(c1)OCO2 (centres unmarked) — lower, -72%
- Cl.Fc1ccc(-c2ccc(CNCc3ccccn3)o2)cc1 — lower, -25.4%
- Fc1ccccc1CNCCc1ccc2c(c1)OCO2 — lower, -7.43%
- Nc1nc(NCCOCCO)nc(NCc2ccccc2)c1[N+](=O)[O-] — higher, -1.49%
- O=C(NCc1ccccc1)C(=O)Nc1cccc(C(=O)O)c1 — higher, 4.16%
- NC(=O)N/N=C/c1ccccc1OCC(=O)NCc1ccccc1 — higher, -3.76%
- S=c1[nH]nc(-c2ccncc2)n1/N=C/C=C/c1ccccc1 — higher, 8.71%
- COc1ccc(S(=O)(=O)N(CCC(=O)O)Cc2ccccc2)cc1 — higher, 13.7%
- Cc1ccc(-n2ncc3c(=O)n(CC(=O)NC4CCCC4)cnc32)cc1C — higher, 5.66%
- CCOC(=O)c1ccc(NC(=O)Cc2coc3cc4c(cc23)CCC4)cc1 — higher, 5.55%
- CO[C@@]1(NC(=O)CSCC#N)C(=O)N2C(C(=O)[O-])=C(CSc3nnnn3C)CS[C@@H]21.[Na+] — higher, 4.09%
- Cc1cccc(NC(=O)NNS(=O)(=O)c2ccc(F)cc2)c1 — higher, -1.81%
- CSc1nnc(SCC#N)s1 — higher, 8.95%
- Cc1cc(N/N=C/c2ccccc2)nc(N)n1 — lower, -14.5%
- CC(C)CCC(CCNCc1ccccn1)c1ccc(Cl)cc1 (centres unmarked) — lower, -80.4%
- CC(C)C(CCNCc1ccccn1)c1ccc(Cl)cc1 (centres unmarked) — lower, -41.6%
- c1ccc(CNCc2ccc3c(c2)OCO3)nc1 — higher, 11.2%
- O=C(O)C(=O)O.c1ccc(CNCCc2ccc3c(c2)OCO3)nc1 — higher, 2.74%
- O=C(NCc1ccccn1)Nc1ccc(Cl)cc1 — higher, 13.9%
- CC(C)CCC(CCNCc1ccccn1)c1ccc2c(c1)OCO2.Cl (centres unmarked) — lower, -75.5%
- O=C(CF)NC(Nc1cccc2cccnc12)C(Cl)(Cl)Cl (centres unmarked) — lower, -5.95%
- COc1ccc(N2CCN(C(=O)c3ccc4c(c3)CCN4S(=O)(=O)c3ccccc3)CC2)cc1 — lower, -23.2%
- O=C(NCC1CC1)Nc1ccccc1 — higher, 16.3%
- N#C/C(=C/c1cc[nH]c1)C(N)=S — higher, 14.2%
- COc1ccc(Cl)cc1NC(=O)CN1CCC(NC(=O)C2CC2)CC1 — lower, -52%
- COc1ccccc1NC(=O)CN1CCN(Cc2ccccc2)CC1 — lower, -67.6%
- CCN1CCC(NC(=O)Nc2cc(Cl)ccc2OC)CC1 — higher, -2.83%
- CSc1ccccc1NC(=O)CN1CCN(Cc2ccccc2)CC1 — lower, -66.3%
- COc1ccccc1NC(=O)CN1CCN(c2ccccc2)CC1 — lower, -12.7%
- CSc1ccccc1NC(=O)CN1CCN(S(=O)(=O)c2ccccc2[N+](=O)[O-])CC1 — lower, -52.2%
- COC(=O)C1CCN(CC(=O)Nc2cc(Cl)ccc2OC)CC1 — lower, -19%
- O=C(CN1CCN(S(=O)(=O)c2ccccc2[N+](=O)[O-])CC1)Nc1ccc(N2CCOCC2)cc1 — lower, -12.9%
- COc1ccccc1NC(=O)CCN1CCN(Cc2ccccc2)CC1 — lower, -22.3%
- CSc1ccccc1NC(=O)CN1CCCCC1 — higher, 8.96%
- O=C(CN1CCN(S(=O)(=O)c2ccccc2[N+](=O)[O-])CC1)NC(=O)NCc1ccco1 — lower, -5.96%
- COc1ccc(N2CCN(CC(=O)Nc3ccccc3SC)CC2)cc1 — lower, -5.77%
- Cc1ccccc1C(=O)NC(=S)Nc1ccccc1[N+](=O)[O-] — higher, 18.1%
- O=C(NC(Cc1c[nH]c2ccccc12)c1nnc2n1CCCCC2)c1ccccc1 (centres unmarked) — higher, 18.7%
- Cc1ccc(S(=O)(=O)N2CCCC(C(=O)NCCC3=CCCCC3)C2)cc1 (centres unmarked) — higher, -4.03%
- CC1Cc2ccccc2N1C(=O)Cn1cnc2ccccc2c1=O (centres unmarked) — higher, 21.8%
- Cc1cc(C)nc(NC(=O)CSc2ccccn2)n1 — higher, 1.08%
- C/C(=N/NC(=O)c1ccc(Br)o1)c1ccncc1 — higher, 7.82%
- CCOc1ccccc1NC(=O)C1CCN(c2ccc(S(=O)(=O)N3CCCC3)cc2)CC1 — lower, -6.65%
- CCC1CCCCN1CCNS(=O)(=O)c1ccc2c(c1)CCN2C(C)=O (centres unmarked) — higher, -1.09%
- CCN1CCN(C(=O)N(c2ccccc2)c2ccccc2)CC1 — higher, 11.9%
- Cc1n[nH]c(=O)c2c(NC(=O)CSc3nc4ccccc4c(=O)n3CCCO)oc(C)c12 — lower, -21.2%
- COc1cccc(Cn2c(Oc3cccc(C)c3)nc3c2c(=O)n(C)c(=O)n3C)c1 — lower, -9.7%
- O=S(=O)(N/N=C/c1ccc(F)cc1)c1ccccc1 — higher, 6.88%
- Cn1nc(-c2ccc(NCCO)c([N+](=O)[O-])c2)c2ccccc2c1=O — higher, -2.29%
- O=C(c1ccccc1Cl)N(Cc1ccc(Cl)c(Cl)c1)N1C(=O)CCCC1=O — lower, -6.37%
- CC(=O)Nc1ccc(NC(=O)C(C)Oc2ccccc2C(=O)NCc2ccccc2)cc1 (centres unmarked) — lower, -46.9%
- COc1ccc(OC2CCN(S(=O)(=O)c3ccc(C(C)=O)cc3)CC2)cc1 — lower, -19.7%
- COc1ccccc1NC(=O)c1nnn(Cc2ccccc2)c1NC(C)=O — higher, 2.36%
- COc1ccc(Cl)cc1NC(=O)CN1CCCCCC1 — lower, -8.36%
- COc1ccc(Cl)cc1NC(=O)CN1CCN(Cc2ccccc2)CC1 — lower, -68.9%
- O=C(Nc1ccccc1)c1nnn(Cc2ccccc2)c1NC(=O)C(F)(F)F — lower, -7.45%
- COc1ccc(Cl)cc1NC(=O)CCN1CCN(c2ccccc2C)CC1 — higher, 6.79%
- COc1ccccc1NC(=O)c1nnn(Cc2ccccc2)c1NC(=O)C(F)(F)F — lower, -53%
- COc1ccc(Cl)cc1NC(=O)CN1CCCC1.Cl — higher, 5.1%
- COc1ccc(OC)c(NC(=O)CCN2CCN(Cc3ccccc3)CC2)c1.Cl — lower, -32.9%
- COc1ccc(Cl)cc1NC(=O)CCN1CCN(Cc2ccccc2)CC1 — lower, -64.6%
